Eight compounds from PubChem BioAssay can be followed below.

For experiment [1], the system named is Human papillomavirus type 1a protein E7 (residues 44-93). In words: small molecules binding HPV E7 44-93 – biochemical, small-molecule microarray, residues 44-93, 635 nm fluorescence, primary screen (AID 1108).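 Further: E7 fragment applied at 1 µg/mL in TBST for 1 h at 4 C; score combines spot fluorescence with its signal to noise ratio.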 Conditions: fluorescence 635 nm, higher = more signal.
Experiment [2] is described as follows: hepatitis C replication reporter changes, two-sided – Huh7 cells, luciferase reporter, HCV replication inhibitor project, primary screen (AID 1109).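 Further: huh7 hepatoma cells harbouring a luciferase neomycin HCV replicon reporter; luciferase luminescence as measure of HCV replicon replication; test concentration not given here.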 Conditions: Huh7 HCV replicon luciferase reporter, 48 h; higher = more signal. For orientation: In a reporter assay the amount or activity of a reporter protein is the signal.
The target in experiment [3] is Left-right determination factor 2 (Homo sapiens) (UniProt O00292). As to the kind of experiment: small molecules binding LEFTY2 protein – biochemical, small-molecule microarray, 635 nm fluorescence scan, primary screen (AID 1110). Particulars: higher = more signal.
Experiment [4] deals with Calmodulin-1 (Homo sapiens) (UniProt P0DP23). In words: small molecules binding calmodulin-1 with EGTA – biochemical, small-molecule microarray, Cy5-labelled CALM1, profiling panel (AID 1111).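 Further: labelled calmodulin applied in Tris saline Tween buffer holding calcium plus EGTA and DTT.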 Particulars: Cy5-CALM1 binding fluorescence, higher = more signal.
The target is the same in experiment [5]. In words: small molecules binding Ca-loaded calmodulin-1 – biochemical, small-molecule microarray, Cy5-labelled CALM1, plus calcium, artefact control for SMM control-protein annotation, profiling panel (AID 1112).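 Further: score merges spot fluorescence with signal to noise from triplicate slides.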 Particulars: Cy5-CALM1 binding fluorescence, higher = more signal.
Experiment [6] is described as follows: probe aWnt5a binding to arrayed compounds – biochemical, biotinylated probe, 635/667 nm fluorescence, primary screen (AID 1113).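 Further: score merges 667 nm fluorescence intensity with signal-to-noise per printed feature.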 Particulars: small-molecule microarray, higher = more signal.
Experiment [7] can be described thus: probe aShh binding to arrayed compounds – biochemical, biotinylated probe, 635/667 nm fluorescence, primary screen (AID 1114).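 Further: probe is biotin-labelled aShh protein from a stem cell growth factor screen; measures binding of labelled protein to compounds printed on the slide; score merges feature fluorescence at 667 nm with signal-to-noise.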 Particulars: small-molecule microarray, higher = more signal.
Experiment [8] in a line: probe aNog binding to arrayed compounds – biochemical, biotinylated probe, 635/667 nm fluorescence, primary screen (AID 1115).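 Further: probe is biotinylated aNog protein used at 0.15 µg/mL for 1 h at 4 C; z-score combines 667 nm fluorescence of each spot with its signal to noise.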 Particulars: small-molecule microarray, higher = more signal.
Experiment [9] concerns the target Torsin-1A-interacting protein 1 (Homo sapiens) (UniProt Q5JTV8). As to the kind of experiment: compound microarray binding of lysate hLAP1 – cell lysate, small-molecule microarray, COS7 lysate, 635/667 nm fluorescence, primary screen (AID 1116). Particulars: 635 nm fluorescence, higher = more signal.
Experiment [10] concerns the target Alpha-bungarotoxin (Bungarus multicinctus) (UniProt P60615). In words: compounds binding labelled alpha-BTX control protein – biochemical, small-molecule microarray, Alexa647 label, 635/667 nm fluorescence, artefact control for SMM control protein annotation, profiling panel (AID 1117). Particulars: alpha-BTX-A647 binding fluorescence, higher = more signal.
A further experiment deals with Albumin (Bos taurus) (UniProt P02769). In words: compounds binding labelled BSA control protein – biochemical, small-molecule microarray, Alexa647 label, 635/667 nm fluorescence, artefact control for SMM control protein annotation, profiling panel (AID 1118).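 Further: score merges 667 nm emission intensity and signal-to-noise per printed compound spot.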 Particulars: BSA-A647 binding, fluorescence 635 nm, higher = more signal.
A short description of experiment [11]: probe aXIP binding to arrayed compounds – biochemical, NeuroSMM set, 635/667 nm fluorescence, primary screen (AID 1119).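 Further: probe is the protein aXip251-270 applied at 1 µg/mL to compound-printed slides; binding of probe to printed compounds measured as 667 nm fluorescence plus signal to noise.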 Conditions: small-molecule microarray, higher = more signal, called active from +8 up or from −8 down.
A short description of experiment [12]: probe aNOTCH3 binding on compound microarray – biochemical, small-molecule microarray, 635/667 nm fluorescence, primary screen (AID 1120).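 Further: probe is a biotin-tagged antibody raised against NOTCH3 rather than NOTCH3 protein; score merges spot fluorescence near 667 nm with spot signal to noise.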 Conditions: higher = more signal.
Experiment [13] can be described thus: probe aNOTCH2 binding on compound microarray – biochemical, small-molecule microarray, 635/667 nm fluorescence, primary screen (AID 1121).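 Further: score merges feature fluorescence read at 667 nm with its signal to noise.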 Conditions: higher = more signal.
The target in experiment [14] is Carbonic anhydrase 2 (Homo sapiens) (UniProt P00918). As to the kind of experiment: compounds binding carbonic anhydrase 2 – biochemical, small-molecule microarray, Alexa647-labelled CAII, profiling panel (AID 1122). Conditions: CAII-A647 binding fluorescence, higher = more signal.
The nature of experiment [15]: COS7 lysate on small-molecule microarray, probe aHis, 635 nm (AID 1123).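 Further: z-score combines 667nm fluorescence intensity with signal-to-noise per printed compound spot.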 Conditions: COS7 cell lysate, fluorescence, higher = more signal.
Experiment [16] in a line: probe aLAP1 signal on lysate-treated microarray – cell lysate, small-molecule microarray, COS7 lysate, primary screen (AID 1124).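 Further: lysate comes from COS7 cells expressing LAP1 and is applied at 0.3 µg/mL; score merges spot fluorescence near 667 nm with signal-to-noise over triplicate slides.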 Particulars: probe aLAP1, fluorescence, higher = more signal.
In a further experiment the test system is Sam68 (KHDRBS1). In words: compounds binding KHDRBS1 protein – biochemical, small-molecule microarray, 635 nm fluorescence, primary screen (AID 1125).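 Further: score merges 667 nm channel intensity with signal to noise over triplicate slides.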 Particulars: higher = more signal.
Experiment [17] deals with Chordin-like protein 2 (CHRDL2). In words: compounds binding chordin-like 2 – biochemical, small-molecule microarray, 635 nm fluorescence, primary screen (AID 1126).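 Further: printed compound slides probed with Chrdl2 protein at 4 µg/mL for 1 h at 4 C; score merges 667 nm emission intensity with signal to noise over three replicate slides.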 Conditions: fluorescence 635 nm, higher = more signal.
Experiment [18] addresses Concanavalin-A (Canavalia ensiformis) (UniProt P02866). As to the kind of experiment: compounds binding concanavalin A lectin – biochemical, small-molecule microarray, Alexa647 label, 635 nm, artefact control for SMM control protein annotation, primary screen (AID 1127).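 Further: z combines 667 nm emission intensity with signal-to-noise across three replicate slides.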 Particulars: ConA-A647 binding fluorescence, higher = more signal.

Calls of active or inactive are those of the source.

Left-right determination factor 2 (Homo sapiens), sequence (O00292 whole entry, looked up): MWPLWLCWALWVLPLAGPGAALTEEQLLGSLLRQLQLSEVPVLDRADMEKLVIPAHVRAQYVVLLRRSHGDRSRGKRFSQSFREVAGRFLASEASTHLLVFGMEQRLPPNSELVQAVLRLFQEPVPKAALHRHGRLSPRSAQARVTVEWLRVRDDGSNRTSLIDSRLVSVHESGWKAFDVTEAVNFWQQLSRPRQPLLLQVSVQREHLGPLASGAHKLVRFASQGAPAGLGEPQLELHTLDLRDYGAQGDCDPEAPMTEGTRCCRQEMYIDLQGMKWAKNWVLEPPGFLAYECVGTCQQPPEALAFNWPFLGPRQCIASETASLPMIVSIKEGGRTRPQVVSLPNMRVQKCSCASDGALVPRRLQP
Concanavalin-A (Canavalia ensiformis), sequence (P02866 whole entry, looked up): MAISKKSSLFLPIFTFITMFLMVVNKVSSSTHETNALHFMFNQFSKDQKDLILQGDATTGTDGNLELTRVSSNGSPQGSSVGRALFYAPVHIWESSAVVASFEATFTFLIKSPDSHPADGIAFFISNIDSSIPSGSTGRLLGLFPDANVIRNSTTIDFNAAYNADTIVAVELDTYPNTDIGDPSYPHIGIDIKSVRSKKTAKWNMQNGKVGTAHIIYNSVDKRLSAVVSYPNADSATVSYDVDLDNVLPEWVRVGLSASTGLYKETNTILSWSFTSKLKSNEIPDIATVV
Torsin-1A-interacting protein 1 (Homo sapiens), sequence (Q5JTV8 whole entry, looked up): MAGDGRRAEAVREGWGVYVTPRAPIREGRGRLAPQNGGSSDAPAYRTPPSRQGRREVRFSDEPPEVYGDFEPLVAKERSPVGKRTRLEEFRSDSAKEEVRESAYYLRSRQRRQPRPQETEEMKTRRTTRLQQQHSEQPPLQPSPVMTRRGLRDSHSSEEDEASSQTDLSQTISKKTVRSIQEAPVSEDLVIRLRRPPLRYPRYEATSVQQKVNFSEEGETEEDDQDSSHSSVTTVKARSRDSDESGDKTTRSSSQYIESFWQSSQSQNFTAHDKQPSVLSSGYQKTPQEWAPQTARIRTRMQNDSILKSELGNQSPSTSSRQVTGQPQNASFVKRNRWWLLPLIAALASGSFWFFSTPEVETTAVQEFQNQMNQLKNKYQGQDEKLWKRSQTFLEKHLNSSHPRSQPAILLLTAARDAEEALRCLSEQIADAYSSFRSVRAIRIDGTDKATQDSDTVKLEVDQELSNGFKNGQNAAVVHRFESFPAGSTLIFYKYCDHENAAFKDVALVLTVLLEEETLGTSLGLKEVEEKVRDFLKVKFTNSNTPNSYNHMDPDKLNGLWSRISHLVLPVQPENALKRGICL
Alpha-bungarotoxin (Bungarus multicinctus), sequence (P60615 whole entry, looked up): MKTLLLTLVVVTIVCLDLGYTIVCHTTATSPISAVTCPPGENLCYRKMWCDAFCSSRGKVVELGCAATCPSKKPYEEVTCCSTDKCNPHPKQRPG
Albumin (Bos taurus), sequence (P02769 whole entry, looked up): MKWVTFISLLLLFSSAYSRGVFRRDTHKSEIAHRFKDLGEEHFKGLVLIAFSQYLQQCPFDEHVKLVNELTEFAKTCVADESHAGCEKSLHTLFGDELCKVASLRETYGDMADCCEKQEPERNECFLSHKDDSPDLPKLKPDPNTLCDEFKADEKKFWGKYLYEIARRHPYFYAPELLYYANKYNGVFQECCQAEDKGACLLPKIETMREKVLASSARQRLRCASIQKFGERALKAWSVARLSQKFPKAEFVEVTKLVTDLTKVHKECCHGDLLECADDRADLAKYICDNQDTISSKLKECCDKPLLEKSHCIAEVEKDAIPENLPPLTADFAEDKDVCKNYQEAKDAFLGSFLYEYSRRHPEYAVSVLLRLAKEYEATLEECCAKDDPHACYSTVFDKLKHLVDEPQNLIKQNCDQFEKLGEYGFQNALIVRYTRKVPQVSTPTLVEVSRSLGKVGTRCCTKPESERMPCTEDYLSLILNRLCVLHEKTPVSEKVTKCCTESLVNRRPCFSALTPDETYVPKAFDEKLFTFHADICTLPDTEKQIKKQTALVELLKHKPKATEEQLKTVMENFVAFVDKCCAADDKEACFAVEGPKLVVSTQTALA

For the compound `CN1C(=O)[C@]2(CCS(=O)(=O)c3ccccc3)N=C(c3ccc(OCCCO)cc3)O[C@@H]2c2ccccc21`, the composite z-score in experiment [1] is 1.5; in experiment [3] it was -0.249; in experiment [4], 1.11; in experiment [5], -0.545; in experiment [6], -0.0704; in experiment [7], -0.0119. Also, the composite z-score in [8] is -0.122; in [9], 0.0996; in experiment [10], 0.836; with Albumin (Bos taurus), 0.568; in experiment [12], 0.0026; in [13], -0.121. The composite z-score in experiment [14] amounted to 0.531; in experiment [15], 2.81; in experiment [16], 0.354; with Sam68 (KHDRBS1) it was 1.2; in [17] it was 0.502; in experiment [18] it was 0.838. For the same compound, the z-score in experiment [2] was -2.63. For the same compound, the composite Z-score in experiment [11] is 0.222 (inactive).

With `CC(C)C[C@@H]1NC(=O)[C@H]2C[C@@H](C(=O)NCCCCCNC(=O)CS)[C@@H](c3ccc(O)cc3)N2C1=O`, the composite z-score in experiment [1] is 1.46; in experiment [3], 0.679; in experiment [4] it was 1.03; in experiment [5] it was -0.568; in experiment [6] it was 0.23; in experiment [7] it was 0.203. Besides, the composite z-score in experiment [8] is -0.324; in experiment [9] it was 0.602; in experiment [10] it was 1.54; with Albumin (Bos taurus) it was -0.796; in [12] it was -0.171; in experiment [13], -0.144. In addition, the composite z-score is 0.414 in experiment [14]; 2.08 in [15]; 0.873 in [16]; 1.31 in the experiment with Sam68 (KHDRBS1); 0.795 in experiment [17]; 0.885 in experiment [18]. Besides, the z-score in experiment [2] was -0.28. Also, the composite Z-score in experiment [11] is 0.0136 (inactive).

Consider `C[C@]1(C(=O)NCC(F)(F)F)c2ccccc2C(=O)N(Cc2ccc(OC(F)(F)F)cc2)[C@H]1c1ccc(CO)cc1`, for which the composite z-score was 0.26 in experiment [1]; -0.143 in experiment [3]; -0.0779 in [4]; -0.373 in experiment [5]; -0.154 in experiment [6]; -0.0626 in experiment [7]. The composite z-score in [8] is -0.519; in experiment [9] it was -0.115; in experiment [10], 0.25; in the experiment with Albumin (Bos taurus) it was 0.499; in experiment [12] it was -0.179; in experiment [13] it was -0.171. For the same compound, the composite z-score in experiment [14] was 0.481; in experiment [15], 0.751; in [16], 0.0891; with Sam68 (KHDRBS1), 0.185; in [17], -0.0339; in experiment [18] it was 0.422. For the same compound, the z-score in experiment [2] is -1.11. Also, the composite Z-score in [11] was -0.568 (inactive).

As for `COc1ccc(NN2C(C(O)c3ccc(OC)cc3)C=CC3C(=O)N(C4CCCCC4)C(=O)C32)cc1` (stereo not given), the composite z-score in experiment [1] was 1.2; in [3], 0.318; in experiment [4], 0.566; in experiment [5], -0.366; in experiment [6], 0.0357; in [7], 0.191. In addition, the composite z-score is 0.571 in experiment [8]; 0.53 in experiment [9]; 1.08 in experiment [10]; 0.828 with Albumin (Bos taurus); 0.124 in experiment [12]; -0.0037 in experiment [13]. The composite z-score in [14] is 0.405; in [15], 1.1; in [16], 0.0023; in the experiment with Sam68 (KHDRBS1), 1.28; in [17], -0.138; in experiment [18], 0.872. In addition, the z-score in [2] is -1.02. Further, in [11], the composite Z-score is 0.297 (inactive).

For the compound `COC(=O)[C@@]1(Cc2ccc(F)cc2)[C@H]2c3cc(C(=O)N(C)C)n(CCn4cc([N+](=O)[O-])nc4C)c3C[C@H]2CN1C(=O)c1ccccc1`, the composite z-score in experiment [1] was 0.81; in [3], -0.831; in experiment [4] it was 0.892; in [5] it was 0.378; in [6] it was -0.003; in experiment [7] it was 0.631. Also, the composite z-score in [8] turned out to be 1.08; in [9], 1.49; in experiment [10] it was 0.0533; in the experiment with Albumin (Bos taurus), 0.781; in [12], 0.0203; in experiment [13], 0.107. For the same compound, the composite z-score in experiment [14] is 0.477; in [15], 2.02; in experiment [16] it was 0.317; with Sam68 (KHDRBS1) it was 0.155; in experiment [17] it was -0.187; in experiment [18], 0.294. The z-score in experiment [2] was -0.112. In addition, the composite Z-score in experiment [11] was -0.133 (inactive).

In the case of `COc1ccc([Si](C)(C)[C@H]2[C@H](CCn3cc([C@H](O)c4ccccc4)nn3)O[C@@]3(C(=O)N(C)c4c(Br)cc(C)cc43)[C@@H]2C)cc1`, the composite z-score in experiment [1] was -0.0087; in [3], 0.285; in experiment [4] it was 0.0287; in experiment [5] it was -0.0094; in experiment [6], -0.124; in [7], 0.0796. Further, the composite z-score was -0.411 in [8]; 0.088 in experiment [9]; 0.14 in experiment [10]; -0.628 with Albumin (Bos taurus); -0.259 in [12]; -0.103 in experiment [13]. Moreover, the composite z-score in experiment [14] was -0.149; in [15] it was -0.215; in [16] it was -0.112; in the experiment on Sam68 (KHDRBS1), 0.0516; in [17] it was 0.182; in experiment [18] it was 0.005. In [2], this compound had a z-score of -4.19. Further, the composite Z-score in [11] is 1.94 (inactive).

As for `CCC(CC)C(O)C1C=CC2C(=O)N(C)C(=O)C2N1N1CCCCC1` (stereo not given), the composite z-score was 1.43 in experiment [1]; 0.692 in [3]; 1.68 in experiment [4]; -0.263 in experiment [5]; 0.0229 in experiment [6]; 0.0381 in [7]. Further, the composite z-score came to 1.57 in [8]; 0.103 in experiment [9]; 1.2 in [10]; 0.999 in the experiment with Albumin (Bos taurus); 0.499 in experiment [12]; 0.0477 in experiment [13]. The composite z-score in experiment [14] is 0.755; in experiment [15] it was 2.5; in [16], 0.502; in the experiment with Sam68 (KHDRBS1), 1.31; in [17], 0.0277; in experiment [18], 1.13. Moreover, the z-score in experiment [2] was -0.481. Also, the composite Z-score in experiment [11] is -0.175 (inactive).

Consider `CCOC(=O)C1=C(C(=O)OCC)N(S(=O)(=O)CC[Si](C)(C)C)[C@H](c2ccccc2)CC1`, for which the composite z-score in experiment [1] was 1.3; in [3], -0.171; in [4] it was 0.435; in [5] it was 0.161; in experiment [6], 0.0307; in experiment [7], -0.164. The composite z-score in experiment [8] is 0.118; in [9], 0.356; in experiment [10], 1.23; in the experiment with Albumin (Bos taurus), 0.565; in experiment [12] it was 0.112; in experiment [13] it was -0.075. For the same compound, the composite z-score was 0.443 in experiment [14]; 0.727 in [15]; -0.102 in experiment [16]; 1.3 in the experiment on Sam68 (KHDRBS1); -0.0267 in experiment [17]; 1.14 in experiment [18]. Further, the z-score in experiment [2] was -2.8. Also, in experiment [11], the composite Z-score is -0.463 (inactive).
